Tau fibril ThT – qHTS for Inhibitors of Tau Fibril Formation, Thioflavin T Binding. hit rate 2.1% among 270,000. recombinant tau K18 P301L, heparin-induced fibrillization, ThT fluorescence. Potency, µM (highest dose often 57.4 µM), inactives show at the top dose activity, negative = inhibition, actives largely listed as inhibitors; also: nearly all actives have a fitted effect of over 55% in size
Target sequence (P10636 561-689 P618L limits assumed): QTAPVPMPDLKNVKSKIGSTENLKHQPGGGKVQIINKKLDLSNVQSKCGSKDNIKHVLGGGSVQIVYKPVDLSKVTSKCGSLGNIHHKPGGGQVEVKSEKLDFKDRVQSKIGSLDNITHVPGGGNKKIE
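Heparin-induced fibrillization of the P301L-mutant K18 repeat-domain fragment of human tau was followed by ThT binding in quantitative high-throughput format.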
Gal4-VP16 FLuc – VP16 counterscreen qHTS for inhibitors of ROR gamma transcriptional activity | Drosophila S2 Gal4-VP16 UAS-luciferase, luminescence, 20 h | Potency, µM (titrated, usually from 53.6 µM), for inactives: top-dose activity, negative = inhibition, actives largely listed as inhibitors | hit rate 3.5% among 310,000 | AID 2546, 2010;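 also: Gal4-VP16 expression switched on by copper sulfate through the metallothionein promoter; nearly all actives have a fitted effect of over 50% in size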
RORgamma inh – qHTS for inhibitors of ROR gamma transcriptional activity. Nuclear receptor ROR-gamma (Mus musculus), P51450. Drosophila S2 Gal4-RORgamma UAS-luciferase reporter, 20 h. Potency, µM (titrated, usually from 53.6 µM), inactives show at the top dose activity change, negative = inhibition, hits mostly inhibitors. hit rate 5.4% among 310,000. AID 2551, 2010; also: nearly all actives have a fitted effect of over 60% in size
Target sequence (P51450 whole entry, looked up, the tested form may be a part): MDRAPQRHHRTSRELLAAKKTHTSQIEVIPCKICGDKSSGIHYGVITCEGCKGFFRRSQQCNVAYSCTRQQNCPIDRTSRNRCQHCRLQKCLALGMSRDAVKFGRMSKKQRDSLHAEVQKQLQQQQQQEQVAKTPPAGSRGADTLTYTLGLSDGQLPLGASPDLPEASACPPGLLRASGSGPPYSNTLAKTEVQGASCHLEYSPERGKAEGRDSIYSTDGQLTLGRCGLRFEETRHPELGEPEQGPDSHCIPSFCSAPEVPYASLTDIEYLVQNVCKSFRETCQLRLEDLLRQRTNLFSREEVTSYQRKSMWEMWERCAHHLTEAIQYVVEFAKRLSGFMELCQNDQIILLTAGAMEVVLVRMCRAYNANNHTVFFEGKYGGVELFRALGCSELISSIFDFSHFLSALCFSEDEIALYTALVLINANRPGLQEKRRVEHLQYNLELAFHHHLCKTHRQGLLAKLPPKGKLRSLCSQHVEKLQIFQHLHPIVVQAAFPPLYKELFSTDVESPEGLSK
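Read-out: Photinus luciferase luminescence; inhibitors lower reporter signal. Insect Schneider cells with Gal4-ROR gamma fusion under metallothionein promoter, UAS reporter; 700 uM final copper sulfate induction, 20 hr, ambient temperature.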
Tau fluor cs – Counterscreen qHTS for Inhibitors of Tau Fibril Formation, Fluorescence Polarization. Potency, µM (doses to about 57.7 µM), for inactives: at the highest dose activity change, negative = decrease. tau K18 P301L Alexa594 fluorescence, heparin fibrillization. hit rate 0.93% among 280,000. AID 1463, 2008; also: nearly all actives have a fitted effect of over 55% in size
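Human tau K18 P301L (15 uM unlabeled, 0.24 uM Alexa 594-labeled) in 100 mM sodium acetate pH 7 with 20 uM heparin, 6 hr at 37 C. ThT 30 uM added, 1 hr ambient; Alexa 594 FP and total fluorescence read at 555/632 nm.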
Tau fibril FP – qHTS for Inhibitors of Tau Fibril Formation, Fluorescence Polarization. hit rate 0.39% among 280,000. Microtubule-associated protein tau (Homo sapiens), P10636. Potency, µM (titrated, usually from 57.7 µM), inactives show at the highest dose activity, negative = inhibition, usual class: inhibitors. K18 P301L tau heparin fibrillization, Alexa594 FP, 6 h; also: nearly all actives have a fitted effect of over 55% in size
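FP of Alexa 594-tau after heparin (20 uM) induction. Substrate: human K18 P301L, 15 uM unlabeled, 0.24 uM labeled. Buffer 100 mM sodium acetate pH 7. 6 hr, 37 C.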
An asterisk follows results filed as active; ? = inconclusive; / = no result given; ! = not active in a repeat; [ ] = remark or other dose. A selection: hits, their analogues and other compounds. The true share with any hit is near 7.3%. Calls follow the shape of the dose curve; as a rule, active = well fitted curve in the direction sought with a large enough effect; inconclusive = small, poorly fitted or top-dose-only effect, or another doubt; inactive = no such curve, though single readings can be large; an effect the other way counts as inactive or inconclusive. % is scaled to controls: 0 for no effect and ±100 for the full control effect; potency is read from the fitted curve at half-maximal effect.

SMILES	Tau fibril ThT	Gal4-VP16 FLuc	RORgamma inh	Tau fluor cs	Tau fibril FP
CCOc1cccc(N)c1	/	-4%	17%	/	/
O=C(O)CCC/C=C\C/C=C\C=C\[C@@H](O)C/C=C\CCCCCO	-2%	3%	-1%	-1%	0%
CCOc1cc(C2C(C(=O)OC)=C(C)NC3=C2C(=O)c2ccccc23)cc(Br)c1OCC (centres undefined)	?	/	/	4µM*[quencher]	?
Cc1ccc(S(=O)(=O)CC(=O)N2CC(C)OC(C)C2)cc1 (centres undefined)	/	8%	-9%	/	/
NS(=O)(=O)c1cccc(NC(=S)NC(=O)C23CC4CC(CC(C4)C2)C3)c1	-3%	6%	12%	-13%	4%
CC(C)(C)c1ccc(C(=O)NNC(=O)c2cccc(Br)c2)cc1	-13%	?	?	-4%	-18%
O=S(=O)(c1cccc(NC(=S)N2CCN(c3cccc(Cl)c3)CC2)c1)C(F)F	-15%	?	13µM*	?	?
Cc1cccc(-n2ncc3c(NCc4ccco4)ncnc32)c1	-17%	4%	?	-15%	8%
COc1ccc(NCc2cc3cc(OC)ccc3[nH]c2=O)cc1	7.9µM*	-12%	34%	-25%	-4%
COc1ccccc1NC(=O)C1CCN(C(=O)c2sc3nc[nH]c(=O)c3c2C)CC1	9%	/	/	5%	6%
COc1ccccc1N=Nc1[nH]c2ccc(C)cc2c1O	?	4%	32%	?	?
CC(=O)Nc1ccc(S(=O)(=O)NCCC(=O)OCc2ccc([N+](=O)[O-])cc2)cc1	/	?	24%	/	/
Cc1ccc(NNC(=S)Nc2ccc(C(C)C)cc2)c(C)c1	14µM*	?	11µM*	?	-8%
O=C(NCc1ccccc1)c1ccc(/C=N/O)nc1	0%	2%	5µM*	7%	3%
O=C(N/N=C/c1ccc(O)cc1)c1cccc(C(F)(F)F)c1	?	3%	-4%[10 µM]	-11%	7%
O=C1C=C(NC2=CC3OC(c4ccccc4)OCC3OC2=O)CCC1 (centres undefined)	28µM*	10µM*	10µM*	-10%	?
Cc1ccc2c(C)ccc(O)c2n1	-5%	?	11µM*	-8%	2%
Cc1[nH]n(-c2ccccc2)c(=O)c1N=Nc1ccc(C#N)cc1	/	0%	0%	/	/
COc1cc2c3nnc(-c4ccc(F)cc4)c-3cn(Cc3ccccc3)c2cc1OC	?	7.1µM*	11µM*	-29%	10%
Cc1ccccc1NC(=S)NC(=O)/C=C/c1ccco1	/	13µM*	?	/	/
Cc1ccc(C(=O)N/N=C2\SCC(=O)N2c2cc(C)ccc2C)cc1	-10%	13µM*	?	-13%	-3%
Cc1cccc(OCC(=O)NCc2ccccc2)c1	/	30%	44%	/	/
Cc1cc(C(=O)N/N=C/c2cc([N+](=O)[O-])ccc2O)c2ccccc2n1	?	4.5µM*	2.8µM*	4%	7%
CC(C)n1c2ccccc2c2cc([N+](=O)[O-])ccc21	-5%	-17%	-7%	-9%	-8%
Cc1c(Cl)cccc1NC(=O)Cn1cccc1	-8%	2%	12%	-10%	3%
SMILES	Tau fibril ThT	Gal4-VP16 FLuc	RORgamma inh	Tau fluor cs	Tau fibril FP
O=C(NC1CCCCC1)C(c1ccncc1)N(C(=O)c1csnn1)c1ccccc1 (centres undefined)	/	21%	-44%	/	/
COc1ccccc1OCCn1c(=S)[nH]c2ccccc21	/	10µM*	10µM*	/	/
CCN(CC)C(=O)COc1ccc(/C(C)=N/Nc2ncc(Cl)cc2Cl)cc1	?	?	6.3µM*	-5%	4%
COc1cccc(NC(=O)CN2C=NS(=O)(=O)c3ccccc32)c1	10%	/	/	10%	1%
Oc1c(C(c2ccccc2)N2CCCCC2)sc2ncnn12 (centres undefined)	-4%	-3%	7.9µM*	-1%	2%
O=C(NC(=S)Nc1ccc(N2CCOCC2)cc1)c1cncc(Br)c1	?	8.9µM*	5µM*	-12%	2%
O=C(N/N=C/c1ccc(-c2cccc(C(F)(F)F)c2)o1)c1ccccc1Br	-5%	-91%	11µM*	-28%	-19%
Cc1cc2nc(CCN(C(=S)NCC3CCCO3)C3CCCC3)[nH]c2cc1C (centres undefined)	-2%	?	13µM*	-8%	-3%
NS(=O)(=O)c1cccc(NC(=O)Nc2ccc(Cl)cc2)c1	?	-8%	24%	?	?
CCn1c(/N=C/c2ccccc2O)nc2ccccc21	/	-8%	14%	/	/
CN1CCN(c2cc(C(F)(F)F)nc(-c3ccccn3)n2)CC1	-4%	6%	-23%	-5%	-4%
CCn1c(SCC(=O)OCc2ccccc2)nnc1-c1ccco1	-2%	-6%	16%	-3%	0%
CCc1c(C)sc(NC(=S)Nc2cccnc2)c1C(=O)OC	-11%	6.3µM*	3.5µM*	?	-13%
Cc1ccc(OCC(=O)Nc2cc(C(C)(C)C)on2)cc1C	/	5%	?	/	/
CC(C)CSC1=NSC2=NC(=O)/C(=C\c3ccccc3)C(=N)N12	?	18%	-1%	-18%	-1%
Cc1ccc(-n2nc(C(=O)Nc3ccc(Cl)cn3)c3c4ccccc4n(C)c3c2=O)cc1	13%	/	/	6%	3%
Nc1nc2n(n1)C(c1cccs1)CC(c1ccccc1)N2 (centres undefined)	-2%	-18%	13µM*	-1%	3%
COc1cc(/C=N/NC(=O)C(=O)NCC2CCCO2)cc(Cl)c1O (centres undefined)	-6%	-1%	12%	8%	1%
CCCC[C@@H]1CNC(=S)N1CCCC	-3%	7.9µM*	2.8µM*	-1%	-2%
S=c1[nH]c2ccccc2n1Cc1ccccc1	/	7.1µM*	?	/	/
CC(=O)c1c(NC(=O)c2ccccc2)[nH]c(-c2ccccc2)nc1=S	?	8.9µM*	3.2µM*	-24%	-4%
Cc1ccc(C2C(C#N)=C(N)SC(N)=C2C#N)o1	14µM*	5%	-33%	?	18µM*
Cc1ccccc1NC(=S)NCCc1ccccc1	7%	-6%	29%	2%	0%
